Source: PubChem BioAssay
Several values for one entry are separate records, joined by “and”; a condition that tells them apart may be missing. Equal values may be shown once. The source holds several records for some structures; these can differ, active in one and inactive in another. Activity calls are given as the source filed them.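 How the source made its calls, unless noted: active means inhibition at or above 50% relative to wild type and mutant plate controls; inactive means inhibition below 50%.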

Tests used:
[1] = endothelial E-selectin expression blockers – imaging, HUVEC, immunofluorescence, MLSMR starter and 10KST1 sets, primary screen (AID 487;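 active means visually confirmed hit in the image check and inhibition above 20%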;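 on inhibition: signal is fraction of cell area covered by stained E-selectin grains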;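 on nuclei count: 100% = median nuclei count of all wells on the same plate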); details: HUVEC TNFalpha-induced E-selectin immunofluorescence imaging, at 2 µM; inhibition: stronger effect = higher value; nuclei count: measured here: cell number, toxicity
[2] = Primary imaging screen for DUSP6 inhibitors that restore phospho-Erk in transfected HeLa cells, chemical complementation (AID 609;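 active means compounds giving at least 50% inhibition in the cell-based MKP-3 phosphatase rescue imaging test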;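 on inhibition: phospho-Erk level distribution per well compared with pooled transfected vehicle control wells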); details: HeLa MKP-3 transfected, phospho-Erk imaging KS statistic, at 10 µM, cells stimulated with TPA for 15 min
[3] = target: Dual specificity protein phosphatase 6 (Homo sapiens) (UniProt Q16828); experiment: as above; details: HeLa MKP-3 transfected, phospho-Erk imaging KS statistic; at 10 µM; stronger effect = higher value; cells stimulated with TPA for 15 min
Dual specificity protein phosphatase 6 (Homo sapiens), sequence (Q16828 whole entry, looked up): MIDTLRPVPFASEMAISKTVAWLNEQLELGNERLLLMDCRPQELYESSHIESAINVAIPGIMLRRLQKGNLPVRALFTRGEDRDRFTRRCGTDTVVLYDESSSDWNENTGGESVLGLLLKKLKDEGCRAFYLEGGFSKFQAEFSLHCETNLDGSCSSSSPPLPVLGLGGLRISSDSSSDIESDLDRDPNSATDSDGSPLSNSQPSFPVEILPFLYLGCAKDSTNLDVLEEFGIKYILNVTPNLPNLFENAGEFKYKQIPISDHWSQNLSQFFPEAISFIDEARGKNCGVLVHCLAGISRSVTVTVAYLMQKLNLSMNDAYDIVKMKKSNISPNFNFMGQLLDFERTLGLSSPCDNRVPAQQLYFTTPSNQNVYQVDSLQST

[4] = target: Voltage-gated potassium channel subunit beta-2 (Rattus norvegicus) (UniProt P62483); experiment: inhibitors of rat Kvbeta2 reductase activity – biochemical, NADPH fluorescence, primary screen (AID 622;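 active means fluorescence slope higher than the sample average by over 3 SD, cut at about -0.22 in these data, passing the limit was not always enough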;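 further: slope of raw intensity against log time taken from 70 to 1610 s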); details: recombinant KvBeta, 4-cyanobenzaldehyde reduction, at 10 µM, stronger effect = higher value
Voltage-gated potassium channel subunit beta-2 (Rattus norvegicus), sequence (P62483 whole entry, looked up): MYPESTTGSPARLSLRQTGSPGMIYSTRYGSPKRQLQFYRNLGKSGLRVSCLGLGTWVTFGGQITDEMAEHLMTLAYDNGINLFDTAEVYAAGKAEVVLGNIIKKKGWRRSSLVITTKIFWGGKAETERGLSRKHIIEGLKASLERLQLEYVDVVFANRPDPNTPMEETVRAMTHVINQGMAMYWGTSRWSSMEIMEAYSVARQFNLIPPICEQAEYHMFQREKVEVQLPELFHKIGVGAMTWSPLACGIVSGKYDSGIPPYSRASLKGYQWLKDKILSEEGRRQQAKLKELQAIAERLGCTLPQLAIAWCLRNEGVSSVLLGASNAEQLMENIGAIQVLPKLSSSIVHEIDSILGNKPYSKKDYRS

[5] = target: Voltage-gated potassium channel subunit beta-2 (Rattus norvegicus) (UniProt P62483); experiment: enhancers of rat Kvbeta2 NADPH turnover – biochemical, NADPH fluorescence, primary screen (AID 623;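 active means NADPH fluorescence slope more negative than the mean of all samples by about 3 SD, 99.7% confidence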;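 further: fluorescence intensity change per second fitted from 20 to 320 s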); details: Recombinant KvBeta, NADPH fluorescence decrease slope, 10 min; at 10 µM; stronger effect = lower value
[6] = target: Alpha-2C adrenergic receptor (Homo sapiens) (UniProt P18825); experiment: compounds altering alpha2C-coupled GIRK flux – cell-based, HEK293 alpha2C/GIRK1/2, thallium flux, primary screen (AID 624;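 active means fluorescence slope after compound addition differing from the mean of all screened samples at 99.7% confidence, in either direction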;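 further: slope of fluorescence ratio to pre-addition baseline per second over 15 to 24 s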); details: thallium flux BTC fluorescence, at 10 µM, actives lie on both sides
Alpha-2C adrenergic receptor (Homo sapiens), sequence (P18825 whole entry, looked up): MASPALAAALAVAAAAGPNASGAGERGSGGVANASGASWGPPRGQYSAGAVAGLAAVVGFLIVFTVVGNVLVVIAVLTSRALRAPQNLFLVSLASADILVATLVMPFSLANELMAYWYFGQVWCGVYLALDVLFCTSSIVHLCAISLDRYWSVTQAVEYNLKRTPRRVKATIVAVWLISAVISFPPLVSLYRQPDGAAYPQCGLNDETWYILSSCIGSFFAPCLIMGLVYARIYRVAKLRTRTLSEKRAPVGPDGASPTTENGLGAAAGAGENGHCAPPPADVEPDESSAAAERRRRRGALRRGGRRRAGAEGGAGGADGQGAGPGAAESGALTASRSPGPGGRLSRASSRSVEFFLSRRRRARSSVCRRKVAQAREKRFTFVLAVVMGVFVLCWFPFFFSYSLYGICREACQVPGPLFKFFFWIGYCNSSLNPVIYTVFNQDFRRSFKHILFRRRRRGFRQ

[7] = inhibitors of larval lipid processing in zebrafish, primary screen, whole organism, PED6 fluorescence, gall bladder and intestine (AID 686;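 active means a full or partial loss of lipid-probe fluorescence in the fish gall bladder, intestine or both, judged by eye; inactive means no fluorescence loss, or compound toxic to the fish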;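 further: larvae 5 to 7 days old with five fish per well; signal comes from phospholipase A2 cleavage of quenched PED6 carried via bile; overnight exposure to compound and PED6 before scoring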); details: Zebrafish larvae PED6 lipid processing, fluorescence scoring; screened at 20 µM (by protocol)
[8] = loss of swimming-algae plug formation – whole organism, Chlamydomonas reinhardtii, WT vs cilia-less mutant, absorbance, 96-well, primary screen (AID 463189); details: Chlamydomonas reinhardtii gravitaxis, OD600 absorbance, 2 days; at 10 µM; stronger effect = higher value;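 further: 0% = wild type cc124 cells in DMSO and 100% = ciliumless bld1 mutant cells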
[9] = blockers of RIG-like receptor reporter activation – cell-based, Sendai virus stimulus, luciferase, 10K MLSCN set, TLR/RLR signaling modifier project, primary screen (AID 602276;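 active means inhibition at or above 50% at 10 µM; inactive means inhibition below 50%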;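 further: firefly luciferase from ISG56 promoter only with Renilla not read in this screen; 0% = Sendai virus plus DMSO and 100% = medium plus DMSO without virus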); details: HEK293 RL24 IRF3 luciferase reporter, at 10 µM, stronger effect = higher value
[10] = TLR3 IRF3 reporter activation blockers – cell-based, poly I:C stimulus, luciferase, 10K MLSCN set, primary screen (AID 602277;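 active means inhibition of the reporter signal at or above 50%; inactive means inhibition below 50%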); details: HEK293-TLR3 RL24 IRF3 luciferase reporter, at 10 µM, stronger effect = higher value
[11] = target: Muscarinic acetylcholine receptor M4 (Homo sapiens) (UniProt P08173); experiment: M4-linked GIRK flux change, two-sided – cell-based, HEK293 M4/GIRK, thallium flux, BTC-AM, M4 allosteric agonist project, primary screen (AID 625;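 active means fluorescence slope after compound addition differing from the mean of all tested samples at 99.7% confidence, mostly higher but some lower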;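 further: thallium influx through GIRK channels coupled to M4 in HEK293 cells with BTC-AM dye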); details: at 10 µM, actives lie on both sides
Muscarinic acetylcholine receptor M4 (Homo sapiens), sequence (P08173 whole entry, looked up): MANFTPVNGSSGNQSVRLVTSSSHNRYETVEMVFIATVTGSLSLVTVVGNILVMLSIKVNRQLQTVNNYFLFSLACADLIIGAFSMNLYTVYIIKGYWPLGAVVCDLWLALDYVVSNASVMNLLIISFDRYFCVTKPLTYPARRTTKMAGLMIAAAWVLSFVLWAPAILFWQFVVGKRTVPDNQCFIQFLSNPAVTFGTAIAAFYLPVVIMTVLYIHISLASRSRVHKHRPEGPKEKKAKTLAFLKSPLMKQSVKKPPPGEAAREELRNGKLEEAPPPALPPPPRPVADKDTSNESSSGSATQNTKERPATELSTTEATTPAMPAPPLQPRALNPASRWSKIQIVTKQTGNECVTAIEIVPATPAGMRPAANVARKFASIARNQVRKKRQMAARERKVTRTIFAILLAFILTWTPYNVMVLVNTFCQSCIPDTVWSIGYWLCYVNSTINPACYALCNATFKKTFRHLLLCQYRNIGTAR

[12] = reduction of polyQ htt aggregates in cells – imaging, exon1htt(103Q)mCFP cells, high-content imaging, primary screen (AID 483;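 active means visual image review flags a hit and inhibition of aggregation exceeds 20%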;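 further: compound exposure lasted 3 days before fixation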;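 on nuclei count: percent of the per-plate median nuclei count of sample wells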); details: exon1htt(103Q)mCFP cell line, aggregate imaging, at 2 µM; inhibition of aggregation: stronger effect = higher value; nuclei count: measured here: cell count, toxicity
[13] = measured here: cell density z-score
[14] = measured here: nuclear c-Myc green intensity z-score
[15] = measured here: nuclear pErk red intensity z-score, stronger effect = higher value

| Structure (SMILES) | inhibition [1] | nuclei count [1] | z-score [2, 13] | z-score [2, 14] | z-score [2, 15] | inhibition [3] | fluorescence slope [4] | NADPH fluorescence slope [5] | slope [6] | outcome [7] | inhibition [8] | inhibition [9] | inhibition [10] | fluorescence slope [11] | inhibition of aggregation [12] | nuclei count [12] |
| --- | --- | --- | --- | --- | --- | --- | --- | --- | --- | --- | --- | --- | --- | --- | --- | --- |
| Fc1ccc(C(c2ccc(F)cc2)N2CCN(C/C=C/c3ccccc3)CC2)cc1 | -61.3% (inactive) | 124% | -0.381 | 1.96 | -1.06 | 23.4% (inactive) | -0.463 (inactive) | -6.2e-05 (inactive) | 0.00453 (inactive) | inactive; toxic | -8.15% (inactive) and 80.3% (active) | 10.5% (inactive) | 42.4% (inactive) | – | – | – |
| CN(C)/C=C1\N=C(c2cccs2)OC1=O | -85.3% (inactive) | 178% | -0.766 | -0.714 | 0.335 | 1.75% (inactive) | -0.406 (inactive) | -4e-05 (inactive) | – | inactive | 26.8% (inactive) | – | – | 0.00407 (inactive) | – | – |
| Cc1ccc(N2CN=c3s/c(=C\c4cccnc4)c(=O)n3C2)cc1 | -18.9% (inactive) | 87.4% | -0.873 | 0.442 | 0.633 | 1.75% (inactive) | -0.483 (inactive) | -4.2e-05 (inactive) | – | inactive | 36.5% (inactive) | – | – | 0.00552 (inactive) | – | – |
| Cc1nnc(NS(=O)(=O)c2ccc(N)cc2)s1 | -81.2% (inactive) | 125% | 0.0804 | 0.446 | 0.118 | 19% (inactive) | -0.526 (inactive) | -3.2e-05 (inactive) | 0.00418 (inactive) | inactive | -0.666% (inactive) | -4.22% (inactive) | -8.79% (inactive) | – | – | – |
| CC1(C)S[C@@H]2[C@H](NC(=O)[C@H](N)c3ccccc3)C(=O)N2[C@H]1C(=O)O | -51.2% (inactive) | 131% | -0.832 | -1.51 | 1.6 | -8.38% (inactive) | -0.459 (inactive) | 1.8e-05 (inactive) | 0.0053 (inactive) | inactive | -0.692% (inactive) | 7.78% (inactive) | 28.7% (inactive) | – | – | – |
| COc1ccc(OCC(=O)OCCN(C)C)cc1 | -159% (inactive) | 170% | -1.95 | -1.2 | -0.272 | -10.6% (inactive) | -0.383 (inactive) | -2.2e-05 (inactive) | 0.00493 (inactive) | inactive | 6.76% (inactive) | – | – | – | – | – |
| CC[C@H]1CN2CCc3cc(OC)c(OC)cc3[C@@H]2C[C@@H]1C[C@H]1NCCc2cc(OC)c(OC)cc21 | 103% (active) | 103% | 0.501 | -0.649 | 0.619 | 11.3% (inactive) | -0.553 (inactive) | -3.6e-05 (inactive) | 0.00425 (inactive) | inactive | 69.7% (active) and 130% (active) | -28.7% (inactive) | 103% (active) | – | – | – |
| CN1CCN(C2=Nc3cc(Cl)ccc3Nc3ccccc32)CC1 | -176% (inactive) | 132% | -0.235 | 0.0948 | 0.322 | -0.493% (inactive) | -0.457 (inactive) | -6.9e-05 (inactive) | – | inactive | -2.62% (inactive) and 13.2% (inactive) | 2.76% (inactive) | 60.3% (active) | 0.00391 (inactive) | – | – |
| CCN(CC)CCNC(=O)c1ccc(N)cc1 | -57.1% (inactive) | 133% | 1.09 | -0.602 | -0.833 | 3.59% (inactive) | -0.52 (inactive) | -0.000102 (inactive) | 0.00563 (inactive) | inactive | 3.94% (inactive) and 1.02% (inactive) | -2.32% (inactive) | 3.63% (inactive) | – | – | – |
| CCC1=Nc2ccccc2NC2=C1C(=O)CCC2 | -65.4% (inactive) | 87.8% | -1.25 | 0.203 | -0.00909 | 3.66% (inactive) | -0.427 (inactive) | -3.7e-05 (inactive) | – | inactive | 23.6% (inactive) | – | – | 0.00568 (inactive) | – | – |
| CCOC(=O)c1cc(CC)sc1NC(=O)C1CC1 | 5.7% (inactive) | 151% | 0.13 | -0.277 | 0.203 | 1.75% (inactive) | -0.369 (inactive) | -6.8e-05 (inactive) | – | inactive | -9.3% (inactive) | – | – | 0.0058 (inactive) | – | – |
| CN(C)CCCN1c2ccccc2CCc2ccccc21 | -9.2% (inactive) | 128% | -0.894 | -0.347 | 2.03 | -12.3% (inactive) | -0.545 (inactive) | -3.3e-05 (inactive) | 0.00498 (inactive) | inactive | -3.09% (inactive) and 37.3% (inactive) | -11.2% (inactive) | 5.17% (inactive) | – | – | – |
| COc1cc2nc(N3CCN(C(=O)C4CCCO4)CC3)nc(N)c2cc1OC (centres undefined) | -29.4% (inactive) | 105% | 1.01 | -0.263 | -0.73 | 16.8% (inactive) | – | – | – | inactive | 3.5% (inactive) and -0.975% (inactive) | 16.1% (inactive) | 30.2% (inactive) | – | -7.9% (inactive) | 82% |
| COc1ccc(-n2c(C)c(C(C)=O)c3cc(O)ccc32)cc1 | 4.2% (inactive) | 135% | -0.551 | -0.198 | 0.861 | 9.39% (inactive) | -0.4 (inactive) | -4.1e-05 (inactive) | – | inactive | 30.2% (inactive) | – | – | 0.00708 (inactive) | – | – |
